# Measured values reported in PubChem BioAssay (Tox21).
# Unmarked numbers belong to inactive results. Calls follow the shape of the dose curve; as a rule, active = well fitted cell-killing curve with a large enough effect in the repeat runs; inconclusive = weak or mixed curves, or effect the other way; inactive = flat fitted curve, though single readings scatter.
# Assay: qHTS assay to identify small molecule HDAC inhibitors - cell viability counter screen (AID 1259365); also: nearly all actives have a fitted effect of over 50% in size
# Details: HCT-116 viability, CellTiter-Glo ATP luminescence, 2 h; series mostly up to 92.4 µM; activity change, negative = cytotoxicity: at the top concentration
# Excerpt: U.S. Tox21 Program National Center for Advancing Translational Sciences [NCATS] NIH Chemical Genomics Center [NCGC] U.S. Environmental Protection Agency [EPA] National Institutes of Environmental Health Sciences [NIEHS] National Toxicology Program [NTP] U.S. Food and Drug Administration [FDA] Tox21 Assay Overview: Histone deacetylases (HDACs) are a group of epigenetic enzymes that regulate gene expression by histone deacetylation. HDACs are capable of introducing epigenetic modifications and such aberrations contribute to the onset and progression of several human diseases, thus making HDACs a popular therapeutic target. For identifying endogenous class I/II HDAC inhibitors a homogenous, luminogenic HDAC I/II cell based assay was used to measure the relative activity of class I and II HDACs from cells. Wild type HCT-116 cells were used to screen Tox21 compound libraries for identifying class I/II HDAC inhibitors.
# Tox21 Assay Protocol Summary: HCT-116 cells were dispensed at 1,500 per well in 5uL of culture medium into white solid bottom 1536-well plates (Greiner Bio-One, Monroe, NC) using a Multidrop Combi (Thermo Scientific, Waltham, MA) dispenser. The assay plates were incubated at 37 C and 5% CO2 for an overnight, and then 23nL of compounds dissolved in DMSO and positive control were transferred using a Pintool station (Wako, San Diego, CA). The assay plates were incubated at 37C and 5% CO2 for 2hr. After compound treatment, 4uL of CellTiter-Glo reagent (Promega Corporation, Madison, WI) was added to each well of the assay plates using Flying Reagent Dispenser (FRD, Aurora Discovery, San Diego, CA) and incubated the assay plates at room temperature for 30min. The luminescence signal was quantified using a ViewLux plate reader (Perkin Elmer, Shelton, CT).
# % is scaled to controls: 0 for no effect and ±100 for the full control effect.
row,Compound,"activity change, negative = cytotoxicity"
1,FC(F)(F)C(F)(F)C(F)(F)C(F)(F)C(F)(F)C(F)(F)CCI,-0.66% [at 42.5 µM]
2,CC[C@@H]1C[C@H](N(Cc2cc(C(F)(F)F)cc(C(F)(F)F)c2)C(C)=O)c2cc(C(F)(F)F)ccc2N1C(=O)OC(C)C,-5.31%
3,Nc1nc(N)c(-c2ccccc2)s1,-0.493% [at 42.5 µM]
4,ClC(Cl)(Cl)c1ccc(C(Cl)(Cl)Cl)cc1,-13%
5,N#Cc1c(F)cccc1F,-2.39%
6,COCCCCCCCCOCCC[Si](C)(O[Si](C)(C)C)O[Si](C)(C)C,0.144%
7,CC[C@H](C)[C@H](N)C(=O)O,-2.17% [at 42.5 µM]
8,CCCCCCCCCC(=O)OCC,-1.11%
9,C=C(C)C(=O)OCCN(C)C,1.1%
10,CCCCOc1ccc(CC(=O)NO)cc1,-2.8% [at 42.5 µM]
11,c1ccc(OCc2ccc(CCCN3CCOCC3)cc2)cc1,-1.19% [at 42.5 µM]
12,O=C(O)[C@@H]1[C@H]2C[C@H]3c4[nH]c5ccccc5c4CCN3C[C@@H]2CC[C@@H]1O,-1.11% [at 42.5 µM]
13,CCOC(=S)SSC(=S)OCC,1.65%
14,C=CC[N+]1([C@H]2C[C@H]3[C@@H]4CC[C@H]5C[C@H](OC(C)=O)[C@@H](N6CCCCC6)C[C@]5(C)[C@H]4CC[C@]3(C)[C@H]2OC(=O)CC)CCCCC1,1.48% [at 42.5 µM]
15,CC1CCc2cc(F)cc3c(=O)c(C(=O)O)cn1c23 (stereo not given),3.72% [at 42.5 µM]
16,O=C1CCCCCO1,-0.691%
17,CCCCCCCCCCCCCCCCCBr,0.135% [at 19 µM]
18,Oc1ccc(Sc2ccc(O)cc2)cc1,11%
19,NC1CCN(c2nc3c(cc2F)c(=O)c(C(=O)O)cn3-c2ccc(F)cc2F)C1 (stereo not given),4.63% [at 42.5 µM]
20,CCCOc1ccc2nc(NC(=O)OC)[nH]c2c1,2.49% [at 42.5 µM]

row,Compound,"activity change, negative = cytotoxicity"
1,COC(Cc1ccccc1)OC,-0.626%
2,CCCC(C)C,9.78%
3,CN(C)CC/C=C1\c2ccccc2COc2ccccc21,-3.14% [at 42.5 µM]
4,CC(=O)/C(C)=C/C1C(C)=CCCC1(C)C (stereo not given),-0.738%
5,O=[N+]([O-])c1cc[n+]([O-])cc1,-15.5%
6,Cc1cccc(OCCOc2cccc(C)c2)c1,-7.55%
7,O=C(Cl)c1ccc([N+](=O)[O-])cc1,9.13%
8,CCOC(=O)CC(=O)c1cc(F)c(Cl)nc1Cl,1.23%
9,CCN(CC)CCc1nc(-c2ccccc2)no1,6.27% [at 42.5 µM]
10,Cc1ccccn1,-0.728%
11,CCCC(=O)OCC,0.577%
12,Cc1ccc2c(ccc3ccccc32)c1,4.52%
13,CC1(C)CCC(C)(C)c2cc(NC(=O)c3ccc(C(=O)O)cc3)ccc21,-1.9% [at 42.5 µM]
14,CC(=O)[C@@]1(O)CC[C@H]2[C@@H]3C[C@H](C)C4=CC(=O)CC[C@]4(C)[C@H]3CC[C@@]21C,-1.47% [at 42.5 µM]
15,CC1=CCC(C(C)C)C=C1 (stereo not given),-1.62%
16,O=C(O)Cn1c(C(=O)Nc2nc(-c3ccccc3Cl)cs2)cc2ccccc21,-0.191% [at 42.5 µM]
17,Cc1cc(C)c(S(=O)(=O)O)cc1N=Nc1cc(S(=O)(=O)O)c2ccccc2c1O,-26.1%
18,CN(C(=O)CCCOc1ccc2[nH]c(=O)ccc2c1)C1CCCCC1,-1.55% [at 42.5 µM]
19,CNCC[C@@H](Oc1ccccc1C)c1ccccc1,-3.33% [at 42.5 µM]
20,CC(C)CC=O,-0.369%
